In all, about 33,000 sequences were measured (“E-score (-0.5 to 0.5)”: median about -0.017, highest 2% from about 0.3 on). Only a selection was taken, and the highest values are over-represented in it overall.
target: T1, Sut1 (UniProt P53032); assay: PBM E-score (8-mer binding enrichment) (E-score (-0.5 to 0.5)); higher = stronger / more preferred TF binding; settings: protein concentration: 200 nM; construct: GST-full length
T1 sequence: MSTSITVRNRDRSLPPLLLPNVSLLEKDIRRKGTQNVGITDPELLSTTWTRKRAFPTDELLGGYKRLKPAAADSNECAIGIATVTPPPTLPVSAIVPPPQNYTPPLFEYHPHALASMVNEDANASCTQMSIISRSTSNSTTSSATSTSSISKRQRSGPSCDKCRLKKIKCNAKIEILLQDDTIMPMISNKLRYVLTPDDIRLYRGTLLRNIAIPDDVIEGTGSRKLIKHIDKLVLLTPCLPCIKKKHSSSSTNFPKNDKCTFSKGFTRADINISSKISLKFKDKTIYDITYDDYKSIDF
Method: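 Universal 'all 10-mer' protein binding microarrays (Agilent AMADID 015681) probed with GST-tagged S. cerevisiae TFs (full-length or DBD) made by in vitro transcription/translation (PURExpress), about 100-200 nM. Bound TF was detected with fluorescent anti-GST. Each ungapped 8-mer (which stands for itself and its reverse complement) is scored by the PBM enrichment score (E-score), a modified Wilcoxon-Mann-Whitney statistic from -0.5 to +0.5, computed with the Universal PBM Analysis Suite. Scale: above 0.35 generally sequence-specific binding.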

Row | Sequence | PBM E-score
1 | CATATATC | -0.0165
2 | ATGCCGGA | 0.325
3 | GCCCAGCC | -0.184
4 | AATCGGAA | 0.38
5 | GGTCGAAA | -0.14
6 | ACCCAGAC | -0.0554
7 | CACTATCA | -0.0232
8 | TCCGGCAA | 0.33
9 | CACCGAGA | -0.0582
10 | AACACTAT | 0.266
11 | GCTCAAGA | -0.148
12 | ATGATCGC | -0.106
13 | ATCGGAAT | 0.352
14 | GTAAACGA | -0.0179
15 | ATCGGATA | 0.288
16 | AAGTTATA | 0.186
17 | ATCTATAG | 0.11
18 | AGCCTACT | -0.134
19 | GAAAAACA | 0.125
20 | GTTTGGTA | 0.178
21 | GATACGCA | -0.141
22 | ATTTCCGG | 0.325
23 | ACGTCCGC | -0.121
24 | ATTTTAGG | 0.113
25 | ATATAACC | 0.0866

Row | Sequence | PBM E-score
26 | CTACCCAG | -0.18
27 | ACGCTATA | -0.103
28 | AGTCGGAC | 0.337
29 | ACTTGCCT | -0.0394
30 | CATCGGCG | -0.137
31 | GATAATTA | 0.216
32 | GCGAGAAA | 0.0168
33 | CCCGGACG | -0.12
34 | ATAAAATC | 0.162
35 | GCCTAGGA | -0.122
36 | CTGTCCTA | -0.0818
37 | ACCTCCGG | 0.322
38 | AGACCGCA | -0.0648
39 | CCTGTTTC | -0.0625
40 | TAAACGAA | 0.263
41 | TCCGAGGA | 0.34
42 | TAAAAACA | 0.188
43 | CTCTGGTC | -0.00832
44 | AGCGTAGC | -0.0963
45 | CTGCCCAG | -0.222
46 | CTAGTTGC | -0.0129
47 | GTTAAAGA | 0.0511
48 | TGTTATAA | 0.299
49 | ATAATTTC | 0.242
50 | CACTCCGG | 0.476

Row | Sequence | PBM E-score
51 | CCCTCGAC | -0.327
52 | ATTCTCCA | -0.0299
53 | ACGCTGTA | -0.0391
54 | AGAACCTG | -0.0844
55 | TAGAATAA | 0.207
56 | GCTTTGAA | -0.00621
57 | CCCGGAAA | 0.234
58 | AGTCCGAG | 0.489
59 | ATAATATG | 0.286
60 | TAGTGCGA | -0.0645
61 | TACCCCGA | 0.324
62 | CGTCCGCC | -0.124
63 | ATCCGTCC | -0.0115
64 | CCCAAAGC | -0.0681
65 | ATATAAGC | 0.0532
66 | AACTTTAA | 0.325
67 | AGACTTAC | -0.0551
68 | ACGAGTGA | -0.115
69 | AGTCGGAT | 0.173
70 | CTACTATC | 0.312
71 | AATAGGCC | 0.0314
72 | ACAGGAGA | -0.137
73 | TACCGGTA | 0.0972
74 | AGAGCGGG | -0.0998
75 | GGGAATTA | 0.143

Row | Sequence | PBM E-score
76 | GTTAGTCA | -0.0461
77 | ATATTAAA | 0.37
78 | ATATTCAG | 0.04
79 | AGACTCTG | -0.137
80 | AGTCTCCA | -0.229
81 | AACCTTGA | 0.116
82 | CAGTTTGG | -0.198
83 | AGTAACTC | 0.115
84 | AAGAAATT | 0.313
85 | AAAGTAAT | 0.204
86 | ATTATTAC | 0.278
87 | GATTGAAC | 0.00278
88 | AATCCGAT | 0.195
89 | CCTTCGCA | -0.178
90 | ACGGAAAG | 0.25
91 | ACCGGGAA | 0.145
92 | GCCCGGAA | 0.244
93 | TACCACCA | 0.0245
94 | GTATACAC | -0.0284
95 | CCTTCCGA | 0.134
96 | AGCTCCGC | 0.331
97 | AAATGTAT | 0.304
98 | AGGAATTA | 0.137
99 | AAACTGAA | 0.171
100 | AAATGTAG | 0.0326

Row | Sequence | PBM E-score
101 | AATATTAT | 0.319
102 | ACGCACTA | -0.0472
103 | ATCTTTCG | -0.00103
104 | GGTCCGTA | 0.253
105 | GACTTATC | -0.0236
106 | CGCCCTTC | -0.0609
107 | ATCCGGCG | -0.00912
108 | CACCGGAA | 0.361
109 | ATTGAAAA | 0.213
110 | ATGTAGTC | 0.18
111 | CATATAAA | 0.15
112 | CCGAAAAA | 0.352
113 | ATTACTTA | 0.327
114 | AGCTCTAC | -0.325
115 | AGGTCTAT | -0.0267
116 | CGCGAACG | -0.0292
117 | CCCGGAAC | 0.129
118 | ACATTAAA | 0.259
119 | GATACTAA | 0.141
120 | GTTCGGAA | 0.289
121 | CGCCAAAG | -0.237
122 | CTACGGAG | 0.381
123 | ACACTTAC | 0.0992
124 | CATCGGTC | -0.106
125 | ATTTTGTG | 0.239

Row | Sequence | PBM E-score
126 | CCGGACTA | 0.48
127 | CAATCTCG | -0.097
128 | TGTTCGAA | 0.103
129 | CATTATAA | 0.126
130 | CCCGGGCA | -0.229
131 | AAAATCGC | 0.159
132 | GCCGGAAA | 0.244
133 | ACACTTGA | -0.00965
134 | TCCCTAGA | -0.00999
135 | CGGCCGCC | -0.05
136 | AAAATGAC | 0.157
137 | TAAACGGA | 0.321
138 | CGCACACA | -0.161
139 | GAGGCTAC | -0.349
140 | CATGAAGC | -0.0952
141 | CAGATACC | -0.149
142 | ACCGGAAA | 0.268
143 | ACGCGGAG | 0.362
144 | AGCCACCG | -0.122
145 | AAATATTA | 0.227
146 | AGTTTAAA | 0.335
147 | AGGAGAAC | -0.0513
148 | ATTAAGAC | 0.123
149 | CCACCGGG | -0.0405
150 | CCCCGGAG | 0.454

Row | Sequence | PBM E-score
151 | ATTGAAAT | 0.311
152 | CTCAGGAG | -0.179
153 | TTCGGAAA | 0.252
154 | AATCGGGC | -0.0945
155 | AAACCGGC | 0.0626
156 | CAGTTGTA | 0.00162
157 | AATCCGCG | -0.103
158 | ACTTATAC | 0.264
159 | AGTCCGAT | 0.486
160 | GGACGTAA | -0.136
161 | GTATACTA | -0.155
162 | AATTGTAC | 0.146
163 | ACACTTCA | 0.0715
164 | CTTGAATA | 0.0931
165 | ATTATATG | 0.134
166 | GAGTCCGA | 0.476
167 | AAACGGAC | 0.147
168 | AATTCCAA | 0.21
169 | GCTACTCA | 0.0293
170 | ACCTGTTC | -0.081
171 | GACTCCGC | 0.429
172 | AAACCCCG | 0.441
173 | CGCAGCTA | -0.0718
174 | ATCCTTCG | 0.0447
175 | GCAATACA | 0.196

Source: the supplement of paper PMC3334620
